# Measured values from PubChem BioAssay AID588342 (National Center for Advancing Translational Sciences (NCATS), 2011).
# About 25,000 (6.9%) of roughly 360,000 compounds were called active. Where a call stands in place of a potency, no number is given. About 9% were inconclusive and are not listed. This is one part of a sample in which actives are shown more often than they occur. Calls come from the whole dose curve; as a rule, active = well fitted inhibition curve with a large enough effect; inconclusive = small, poorly fitted or top-dose-only effect; inactive = flat fitted curve, though single readings scatter.
# Target: Luciferin 4-monooxygenase (Photinus pyralis) (UniProt P08659)
# Assay: qHTS profiling assay for firefly luciferase inhibitor/activator using purifed enzyme and Km concentrations of substrates (counterscreen for miR-21 project); note: nearly all actives have a fitted effect of over 55% in size
# Details: purified FLuc, luminescence inhibition; series mostly up to 57.5 µM
# In short: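 Purified P. pyralis luciferase, 10 nM final, with Km-level 10 uM D-luciferin and 10 uM ATP in 50 mM Tris acetate pH 7.5, 10 mM Mg acetate, 0.01% Tween-20, 0.05% BSA; 6-point qHTS titration about 60 µM downward; luminescence read.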
# Potency is the fitted concentration of half-maximal effect.
# Sequence of Luciferin 4-monooxygenase (Photinus pyralis) (P08659 whole entry, looked up): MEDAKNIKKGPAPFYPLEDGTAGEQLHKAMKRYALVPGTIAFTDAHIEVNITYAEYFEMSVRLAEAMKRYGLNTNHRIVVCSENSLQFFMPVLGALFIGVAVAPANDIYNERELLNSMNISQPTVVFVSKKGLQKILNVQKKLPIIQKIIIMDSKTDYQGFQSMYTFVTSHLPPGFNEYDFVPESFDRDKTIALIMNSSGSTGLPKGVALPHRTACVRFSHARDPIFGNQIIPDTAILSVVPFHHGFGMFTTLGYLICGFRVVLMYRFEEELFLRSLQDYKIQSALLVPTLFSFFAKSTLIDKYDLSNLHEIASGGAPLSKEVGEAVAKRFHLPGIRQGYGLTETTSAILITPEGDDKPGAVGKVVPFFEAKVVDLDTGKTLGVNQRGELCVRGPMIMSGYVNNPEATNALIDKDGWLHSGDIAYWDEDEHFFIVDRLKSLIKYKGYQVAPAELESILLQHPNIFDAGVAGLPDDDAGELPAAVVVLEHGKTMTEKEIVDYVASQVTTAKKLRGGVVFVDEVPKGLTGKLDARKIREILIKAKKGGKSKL
row,Structure (SMILES),Potency
1,O=C(Nc1ccc(Br)cn1)c1ccc([N+](=O)[O-])cc1Cl,13.5 µM (active)
2,CC(C)C(=O)NCc1cc(-c2ccc(Cl)cc2)no1,inactive
3,Cc1ccc2nc(-c3ccc(SCC(=O)Nc4cc(C)on4)nc3)[nH]c2c1,0.757 µM (active)
4,CN(CC(=O)Nc1ccc(F)c(F)c1F)C(=O)C1CC(=O)N(C2CCCC2)C1 (configuration not stated),inactive
5,O=C(CN1C(=O)COc2ccc(S(=O)(=O)N3CCCCCC3)cc21)N1CCN(c2cccc(C(F)(F)F)c2)CC1,inactive
6,S=C(Nc1ccc2c(c1)OCO2)N1CCCC1,inactive
7,Cc1cc(NC(=O)CN2CCCCC2C)nc2c1c(=O)oc1ccccc12 (configuration not stated),inactive
8,CCCCNC(=O)C1CCC(CNS(=O)(=O)c2ccc(NC(C)=O)cc2)CC1 (configuration not stated),inactive
9,Cc1cccc(C2c3[nH]c4ccccc4c3CCN2C(=O)c2cc(-c3cccn3C)n[nH]2)n1 (configuration not stated),inactive
10,CCOc1ccc(C(O)Cc2nc3ccccc3n2C)cc1 (configuration not stated),inactive
11,O=C(CN1CCc2ccccc2C1)Nc1cccc(S(=O)(=O)N2CCOCC2)c1,inactive
12,COc1cccc(CNC(=O)COc2cc(O)c3c(c2)OC(C)(C)CC3=O)c1,inactive
13,COc1ccc(NC(=O)CSc2nc3ccccc3n2CC(=O)N2CCCCC2C)cc1 (configuration not stated),inactive
14,O=C(Nc1nnc(Cc2ccccc2)s1)c1cnccn1,inactive
15,CN1CCN(CC(=O)Nc2cccc([N+](=O)[O-])c2)CC1,inactive
16,CC(C)Cc1cc(C(=O)Nc2cc(Br)ccc2O)no1,12 µM (active)
17,CCc1nnc(NC(=O)CCCSc2nc3ccccc3[nH]2)s1,inactive
18,Cc1cc(C)c(NC(=O)c2cc3sc(Cl)cc3n2C)c(C)c1,inactive
19,CN(C)/N=C/c1cn(-c2ccccc2)nc1-c1cccnc1,inactive
20,COc1ccc(C(=O)NCc2ccc(Cl)cc2)cc1S(=O)(=O)N1CCCC1,inactive
21,COc1ccc(NC(=O)CSc2nnc(C3CC3)n2C)cc1S(=O)(=O)N1CCCCC1,inactive
22,CN(C)Cc1c(C#N)c2ccccc2n1C,inactive

row,Structure (SMILES),Potency
1,CCOc1ccc(C(=O)CCC(=O)Nc2ccncc2)cc1,inactive
2,CCCNC(=O)c1ccc2c(c1)ncn2-c1ccc(C)cc1C,inactive
3,Cc1cc(C(=O)O)ccc1[N+](=O)[O-],inactive
4,CC1(C)CCSC(/C=C/c2ccccc2)=N1,13.5 µM (active)
5,COc1ccc(C(=O)OCC(=O)N2CC(=O)Nc3ccccc32)cc1Br,inactive
6,CC(C)c1c(C(=O)N/N=C/c2ccc(-c3ccccc3)cc2)nnn1-c1nonc1N,inactive
7,Cc1ccc(Cl)cc1N1CCN(C(=O)c2cnc3c(-c4ccc(F)cc4)c(C)nn3c2C)CC1,inactive
8,O=S(=O)(c1ccc2nc(N3CCN(c4cccc(Cl)c4)CC3)ccc2c1)N1CCCCC1,inactive
9,O=C(CSc1nccn1C1CCCC1)Nc1cc(C(F)(F)F)ccc1Cl,inactive
10,CCN(CC)S(=O)(=O)c1ccc2c(c1)c(=O)c(C(=O)N1CCN(c3cccc(Cl)c3)CC1)cn2C,inactive
11,CCS(=O)(=O)N1Cc2ccccc2CC1C(=O)Nc1ccc(OC)cc1OC (configuration not stated),inactive
12,CC1CCC(N2CC(=O)N(CCC3=CCCCC3)C(c3ccc(F)cc3)C2=O)CC1 (configuration not stated),inactive
13,CN(CC(=O)Nc1ccccc1F)S(=O)(=O)c1ccc2c(c1)c(=O)n(C)c(=O)n2C,inactive
14,Cn1c(SCC(=O)Nc2nccs2)nnc1-c1cccnc1,inactive
15,COc1ccc(CC(=O)Nc2nnc3n2CCS3)cc1OC,inactive
16,CCOCCCN(C(=O)Cn1nnc(-c2ccc(OC)c(OC)c2)n1)C(CC)C(=O)NC1CCCC1 (configuration not stated),inactive
17,Cc1ccc(OC(=O)c2cc3ccccc3o2)cc1,0.757 µM (active)
18,Cc1ccc(NC(=O)NCC(c2cccnc2)N2CCOCC2)cc1 (configuration not stated),inactive
19,O=C(COC(=O)CCCN1C(=O)c2cccc3cccc(c23)C1=O)NC1CCS(=O)(=O)C1 (configuration not stated),inactive
20,O=C(NCCc1ccco1)c1nn(Cc2ccccc2)c(=O)c2ccccc12,inactive
21,COC(=O)[C@]1(C)N[C@H](c2ccc(-c3ccc(Cl)c(Cl)c3)cc2)[C@@H]2C(=O)N(C)C(=O)[C@@H]21,15.1 µM (active)
22,CCn1c(SCC(=O)N/N=C/c2ccccc2OCC(=O)O)nnc1-c1ccc(C(C)(C)C)cc1,26.9 µM (active)

row,Structure (SMILES),Potency
1,O=C(NCCC1=CCCCC1)c1ccc2c(c1)N(Cc1ccccc1F)C(=O)c1ccccc1S2(=O)=O,inactive
2,COc1cccc(C(=O)NC2(C(F)(F)F)C(=O)Nc3c2c(=O)[nH]c(=O)n3-c2ccc(C)cc2)c1 (configuration not stated),inactive
3,Cc1ccc(NC(=O)CSc2nc3c([nH]c4ccccc43)c(=O)n2-c2ccccc2)c(C)c1,inactive
4,COCCn1c(SCC(=O)Nc2cc(Cl)ccc2OC)nc2c(c1=O)SC(C)C2 (configuration not stated),inactive
5,COc1cc(OC)c(/C=N/NC(=O)c2ccc([N+](=O)[O-])cc2)cc1Br,inactive
6,O=C(Nc1ccc2c(c1)OCO2)c1cc(-c2cccc(Cl)c2)on1,inactive
7,CCCC12CN3CC(CCC)(CN(C1)C3c1c[nH]c3ccc(OC)cc13)C2=O (configuration not stated),inactive
8,COc1ccc(-c2nnc3ccc(SCc4ccccc4)nn23)cc1,inactive
9,Cc1ccn(-c2cccc(-n3ccc(C)n3)n2)n1,3.38 µM (active)
10,CC(=O)Nc1ccc(S(=O)(=O)N2CCn3cccc3C2C)cc1 (configuration not stated),inactive
11,Cc1oc(C)c(C(=O)NCCCC(=O)O)c1C(=O)NCCCC(=O)O,inactive
12,CCOc1ccc(NC(=O)C2CCN(S(=O)(=O)c3cc(-c4noc(C)n4)ccc3C)CC2)cc1,inactive
13,CCCCN(CC(=O)Nc1cccc(S(=O)(=O)N2CCCC2)c1)Cc1nc2ccccc2c(=O)[nH]1,inactive
14,O=Cc1c(Cl)cccc1Cl,inactive
15,Cc1nn(CC(=O)Nc2ccc(F)cc2)c(=O)c2ccccc12,inactive
16,COC(=O)c1cnc(Nc2cc(C)ccc2OC)c2ccccc12,inactive
17,O=C(CC1Oc2ccccc2NC1=O)NCc1ccc(F)cc1 (configuration not stated),inactive
18,NC(N)=N/N=C/c1ccc(OCc2ccc(Cl)cc2Cl)cc1,16.9 µM (active)
19,CNS(=O)(=O)c1cccc(C(=O)OCCCC(=O)c2ccccc2)c1,inactive
20,Cc1cccn2c(=O)c(C=O)c(Nc3ccc(S(N)(=O)=O)cc3)nc12,inactive
21,Cc1nnc(NCc2ccccc2)c2c1nnn2Cc1ccc(F)cc1,inactive
22,Cc1nc(-c2ccc(NC(=O)c3cccs3)cc2)cs1,0.426 µM (active)

row,Structure (SMILES),Potency
1,Cc1ccc(-c2nn(-c3ccccc3)cc2CN(Cc2ccccc2)C(=O)CCC(=O)O)o1,inactive
2,CC(=O)C1=C(C)NC(=O)NC1c1cc(Br)ccc1OCC#N (configuration not stated),inactive
3,Cc1cccc(NC(=O)COc2ccc(Br)cc2C)n1,3.38 µM (active)
4,COc1ccc(C(=O)NCCSc2ccccc2C)cc1,3.79 µM (active)
5,Nc1cc(C(F)(F)F)ccc1N1CCOCC1,inactive
6,Cc1ccc(Cl)cc1NC(=O)CCC(=O)N1CC(C)Sc2ccccc21 (configuration not stated),inactive
7,Oc1ccc(N=Cc2sc3ccccc3c2Cl)cc1,5.36 µM (active)
8,O=C(/C=C/c1cccc([N+](=O)[O-])c1)N1CCN(Cc2ccccc2)CC1,inactive
9,Cc1ccc(S(=O)(=O)Nc2nc(N)n(-c3ccccc3)n2)cc1,inactive
10,O=C(c1ccc(Cl)c(Cl)c1)N1CCCC1,inactive
11,O=S(=O)(Nc1ccccc1N1CCOCC1)c1ccc(Cl)s1,inactive
12,O=C(c1ccc(Cl)s1)N(Cc1nnc(-c2ccccc2Cl)o1)C1CC1,19 µM (active)
13,Cc1cccc2c(=O)cc(CSc3ccccc3NC(=O)C(C)C)[nH]c12,inactive
14,CCCCN(C)CCCNC(=O)CN1N=C(c2ccc(OC)cc2)CCC1=O,inactive
15,Cc1ccc(-n2ncc3c(NCCCn4ccnc4)ncnc32)cc1Cl,12 µM (active)
16,O=C(NNC(=O)c1ccc(Cl)cc1Cl)c1cccs1,12 µM (active)
17,CCOc1cc(/C=C/C(=O)OCC(=O)NCCN2C(=O)CSC2=O)ccc1OCC(C)C,inactive
18,CC1=C(C(=O)OCc2ccccc2)C(c2ccc(C(F)(F)F)cc2)NC(=O)N1CCCCCC(=O)O (configuration not stated),inactive
19,Cc1cc2nc(SCCN3CCOCC3)[nH]c2cc1C,19 µM (active)
20,Cc1ccc2c(Cl)c(C(=O)Nc3nn[nH]n3)sc2c1,16.9 µM (active)
21,COc1cccc(OC)c1C(=O)Nc1ccc(Cc2ccncc2)cc1,inactive
22,Cc1nc(NC(=O)c2ccc3c(c2)OCCO3)ccc1Br,1.51 µM (active)

row,Structure (SMILES),Potency
1,CC(C)CN(C(=O)CSc1ncnc2sccc12)C1CCS(=O)(=O)C1 (configuration not stated),inactive
2,COc1cc(CC(=O)Nc2nc(-c3ccc(F)c(F)c3)cs2)cc(OC)c1OC,inactive
3,O=C1/C(=C/c2ccc3c(c2)OCO3)Oc2cc(OCC(=O)N3CC(O)C[C@H]3C(=O)O)ccc21 (some centres not stated),0.757 µM (active)
4,Cc1c(NC(=O)CSc2nnc(-c3cccnc3)n2N)c(=O)n(-c2ccccc2)n1C,inactive
5,COc1ccc(CNC(=O)Cn2nnc(-c3ccc(S(C)(=O)=O)cc3)n2)cc1,inactive
6,O=C(CC(=O)N/N=C\c1ccc(F)cc1)NCCc1ccccc1,inactive
7,CCC1CCCCN1S(=O)(=O)Cc1ccccc1Cl (configuration not stated),inactive
8,CC(NC(=S)Nc1ccc(OC(F)F)cc1)c1ccc(F)cc1 (configuration not stated),inactive
9,COc1ccc(S(=O)(=O)NCCCCOc2ccc(Cl)cc2)cc1,inactive
10,COc1ccc(-c2[nH]c3c(c2-c2c(-n4cccc4)n(C)c(=O)n(C)c2=O)c(=O)n(C)c(=O)n3C)cc1,inactive
11,CC(C)c1ccc(Nc2nnc(SCC(=O)c3nnc(-c4ccccc4)o3)s2)cc1,10.7 µM (active)
12,CC(=O)c1cc(-c2ccccc2)n(CC(=O)NC2CCCCC2)c1C,inactive
13,O=C(CSc1nnc(-c2ccncc2)o1)NCc1ccc(Cl)cc1,inactive
14,CCn1nc(C)c(/C=N/NC(=O)Cc2ccc(Cl)cc2)c1C,15.1 µM (active)
15,CCC(=O)N1CCc2cc(S(=O)(=O)NC(C(=O)NCCc3ccc(C)cc3)C(C)C)ccc21 (configuration not stated),inactive
16,CCOC(=O)CCc1c(C)c(C#N)c2[nH]c3ccccc3n2c1=O,inactive
17,COc1ccc(S(=O)(=O)N2CCN(CC(=O)N3c4ccccc4CC3C)CC2)cc1OC (configuration not stated),inactive
18,CCCCCn1c(=O)[nH]c2cc(C(=O)NCCCN3CCCCC3C)ccc2c1=O (configuration not stated),inactive
19,O=C(NCc1ccccc1)c1onc(CSc2nc3ccccc3[nH]2)c1C(=O)NCc1ccccc1,inactive
